Screens deposited in PubChem BioAssay by National Center for Advancing Translational Sciences (NCATS).
HepG2 viability = counter-screen for TGF-b inhibitors: cytotoxicity in HepG2 cells | HepG2 CAGA-GFP viability, ATP luminescence, 18 h | AID 588856 | Potency, µM (top dose mostly 46.1 µM), inactives show at the highest dose activity change, negative = cytotoxicity, hits mostly cytotoxic | hit rate 0.76% among 410,000
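CellTiter-Glo luminescence gave cytotoxicity after 18 hours at 37 degrees C. The cells were HepG2 CAGA-GFP in 1% FBS DMEM, stimulated with 500 pg/mL TGF-beta after compound addition. %Activity was normalised to no-cell wells (complete cell-killing) and DMSO (no toxicity), and curves were fitted and classified.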
HT1080NT lethal = kills 2HG-producing HT-1080-NT fibrosarcoma cells; HT-1080-NT fibrosarcoma viability, CellTiter-Glo ATP luminescence, 48 h; Potency, µM (doses to about 46.1 µM), for inactives: at the top dose activity, negative = less viability, actives largely listed as cytotoxic; hit rate 1.6% among 360,000; AID 686970;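 further: NT is the 2HG producing partner of a matched IDH1 knockdown line; 0% = DMSO-treated cells and -100% = media-only wells without cells; nearly all actives have a fitted effect of over 55% in size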
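Read-out is CellTiter-Glo luminescence after 10 minutes at room temperature, following 48 hours' compound treatment of HT-1080-NT cells (750 cells/well, RPMI, 5% FBS, 37 degrees C).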
TDP1 cell CPT = DT40-hTDP1 cell growth loss with CPT; hit rate 12% among 420,000; AID 686979; Potency, µM (titrated, usually from 46.2 µM), without a hit: at the top dose activity change, negative = growth inhibition, most hits filed as inhibitors; chicken DT40 Tdp1-/-;hTDP1 cells + 20 nM CPT, ATP luminescence, 48 h; further: on the % scale 0 is the no-effect control and ±100 the full control effect; nearly all actives have a fitted effect of over 55% in size
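Chicken DT40 Tdp1-/- cells complemented with human TDP1, 400 cells/well, exposed to compounds plus 20 nM camptothecin for at least 48 h at 37 C; viability read as ATP content by CellTiter-Glo luminescence.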
TGFb SMAD3 inh = inhibitors of TGF-b signaling; HepG2 CAGA-GFP TGF-b/SMAD3 reporter, GFP fluorescence, 18 h; TGF-beta stimulated, 500 pg/mL final; Potency, µM (highest dose often 46.1 µM), without a hit: at the highest dose activity, negative = inhibition, hits mostly inhibitors; hit rate 1.2% among 410,000; AID 588855; further: on the % scale 0 is the no-effect control and ±100 the full control effect; nearly all actives have a fitted effect of over 65% in size
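Cell-based qHTS in HEPG2 carrying a CAGA-GFP Smad reporter; compounds added before 500 pg/mL final TGF-beta, 18 h incubation at 37 degrees C, GFP fluorescence quantified per cell by imaging cytometry.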
DT40 TDP1 no CPT = qHTS for Inhibitors of human tyrosyl-DNA phosphodiesterase 1 (TDP1): qHTS in cells in absence of CPT; Potency, µM (top dose mostly 46.2 µM), inactives show at the top dose activity change, negative = growth inhibition, usual class: inhibitors; AID 686978, 2013; hit rate 15% among 420,000; DT40 Tdp1-/- hTDP1 cells, no CPT, ATP luminescence, 48 h; further: on the % scale 0 is the no-effect control and ±100 the full control effect; nearly all actives have a fitted effect of over 55% in size
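Growth kinetics read by CellTiter-Glo luminescence after ≥48 hr at 37 °C. Cells: DT40 Tdp1-/- stably carrying human TDP1, 400 per well, compound exposure in the absence of CPT (DMSO vehicle).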
HT1080 IDH1KD tx = HT-1080 IDH1 knockdown cell toxicity (counter line); AID 686971; Potency, µM (titrated, usually from 46.1 µM), without a hit: at the top dose activity, negative = toxicity, most hits filed as cytotoxic; hit rate 2% among 360,000; HT-1080 IDH1 knockdown viability, ATP luminescence, 48 h;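 further: 0% = DMSO wells and -100% = cell-free medium wells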
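% activity derives from luminescence (CellTiter-Glo), normalised to DMSO and no-cell wells. HT-1080-IDH1KD cells, 750/well, had 48 h compound exposure at 37 °C.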
An asterisk follows results filed as active; ? = inconclusive; / = not tested or not shown; [ ] = another dose, or the depositor's remark. Hits are enriched below; roughly 17% of the tested compounds scored in any of these assays. The call rests on the fitted dose curve; in most records, active means well fitted curve in the direction sought with a large enough effect; inconclusive means small, poorly fitted or top-dose-only effect, or another doubt; inactive means no such curve, though single readings can be large; an effect the other way counts as inactive or inconclusive. Potency means the concentration at half of the fitted maximal effect.

SMILES	HepG2 viability	HT1080NT lethal	TDP1 cell CPT	TGFb SMAD3 inh	DT40 TDP1 no CPT	HT1080 IDH1KD tx
CCOc1ccc(-c2c(C(=O)N/N=C/c3c[nH]c4ccccc34)nnn2-c2nonc2N)cc1	-14%	-25%	?	?	16µM*	-30%
COc1ccc2[nH]c(O)c(N=NC(=O)Cc3cccs3)c2c1	-17%	0%	?	-18%	?	-9%
O=c1onc2cnc3ccccc3n12	/	/	?	/	13µM*	/
OCCCNc1nc(-c2ccc(Cl)cc2)nnc1-c1ccc(Br)cc1	-27%	?	23µM*	23%	21µM*	?
CC(C)(C)S(=O)(=O)N1C[C@@H]2CC/C=C\C/C=C\2[C@H]1CCO	5%	7%	13µM*	-6%	8.2µM*	2%
CCCNC(=O)CSc1nc2ccccc2nc1Cc1ccc(Cl)cc1	3%	/	1%	1%	?	/
O=C1OCCN1C(=O)[C@H]1[C@H](c2ccc([N+](=O)[O-])cc2)C(c2ccc(F)cc2)=NN1c1ccccc1	-37%	-14%	?	?	-24%	-28%
COc1ccc(NC(=O)Nc2cccc(OCc3cc(=O)n4cccc(C)c4n3)c2)c(OC)c1	-9%	/	?	?	13µM*	/
Cc1cccc(/C=C(\C(=O)O)c2ccc(S(=O)(=O)N3CCCC3)s2)c1	0%	0%	-16%	-2%	-1%	-8%
CC1=NN(Cc2ccccc2)C(=O)C1C(c1ccc(Cl)cc1)C(C#N)C#N (centres undefined)	-16%	-25%	10µM*	-18%	10µM*	0%
COc1cccc(NC(=O)Cn2c(=O)n(Cc3ccccc3)c(=O)c3c2c2cc(C)ccc2n3C)c1	-7%	/	?	22%	3.7µM*	/
Cc1cc(C(=O)NCc2cccs2)c(C)o1	-5%	-2%	26µM*	-17%	18µM*	-15%
CC(CC(=O)O)Nc1ccccc1O (centres undefined)	22%	4%	21µM*	34%	?	11%
Clc1ccccc1OCc1nnc2n1CCCCC2	-2%	-4%	-24%	-4%	26%	1%
N#Cc1c(N)sc2c1CCN(CCc1ccccc1)C2	2%	-2%	18µM*	8%	?	-8%
Cc1ccc(-c2nc(N3CCN(S(=O)(=O)c4ccc(F)cc4)CC3)c3ccc(Cl)cc3n2)cc1	18%	/	/	25%	/	/
COc1ccccc1N1CCN(c2cc(C)nc3nc(-c4ccc(Cl)cc4)nn23)CC1	-1%	/	-19%	?	?	/
OC(c1ccccc1)(c1nc(-c2cccc(F)c2)cs1)C(F)(F)F (centres undefined)	-89%	18µM*	?	?	?	?
Cc1ccc(OCCn2c(-c3ccc(Cl)cc3)nc3ccccc3c2=O)c(C)c1	-19%	/	-19%	10%	5%	/
Cn1cnnc1SCC(=O)c1c[nH]c2ccccc12	-12%	3%	-14%	-6%	-7%	-9%
Cc1cccc(C)c1Nc1c(-c2ccc(N3CCOCC3)cc2)nc2ncccn12	-88%	0%	21µM*	0%	21µM*	0%
COc1ccc(CNC(=O)COC(=O)CO/N=C(\C)c2ccc3c(c2)OCO3)cc1	1%	-9%	2%	-5%	3%	-6%
Cc1ccc(C)n1-c1nnc(N2CCCC(C(=O)NCc3ccc(Cl)cc3)C2)s1 (centres undefined)	-5%	/	?	/	9.2µM*	/
Cc1cccc(OCCCn2ccnc2)c1	-17%	2%	21µM*	3%	?	-2%
CC(C)(C)C(=O)Nc1sc2c(c1C#N)CCN(Cc1ccccc1)C2	-19%	-14%	?	12%	23µM*	-1%
SMILES	HepG2 viability	HT1080NT lethal	TDP1 cell CPT	TGFb SMAD3 inh	DT40 TDP1 no CPT	HT1080 IDH1KD tx
Cc1ccc2c(C)nc(Nc3nc(CSc4nc5ccccc5s4)cc(=O)[nH]3)nc2c1	1%	9%	?	-2%	5.2µM*	8%
COc1ccc(NCc2cccn2-c2nnc(N3CCOCC3)s2)cc1OC	-2%	/	-20%	-7%	?	/
COc1ccccc1CCNC(=O)CNC(=O)c1ccc2ccccc2c1	-7%	-6%	?	-2%	?	-2%
COc1ccccc1/C=C/c1onc(C)c1S(=O)(=O)N1CCC(C(=O)NC(C)C)CC1	-15%	-1%	-1%	-7%	-29%	0%
O=C(CN1C(=O)COc2ccc(Cl)cc21)NC1CC1	-20%	0%	9%	-17%	15%	-3%
CCNc1nc(NCC)n2c(SC(C(=O)Nc3cc(Cl)cc(Cl)c3)c3ccccc3)nnc2n1 (centres undefined)	-10%	0%	23µM*	-3%	16µM*	1%
CCCCCCCNC(=O)C1(CC2CC(c3ccc(Cl)cc3)=NO2)CCN(C(=O)C2(C)CC2)CC1 (centres undefined)	-19%	-17%	?	?	16µM*	-11%
CCC(=O)N1CCCc2cc(S(=O)(=O)N3CCC(C(=O)Nc4cccc(Cl)c4)CC3)ccc21	-39%	/	?	?	?	/
CCCCCC(=O)Nc1nc(C)c(-c2csc(Nc3cc(Cl)ccc3OC)n2)s1	-14%	-3%	?	?	18µM*	-1%
O=C(CCCCCl)Nc1c2c(nc3ccccc13)CCC2	-10%	-6%	-26%	9%	-1%	-14%
CCC1NC(=O)c2cc3ccccc3cc2-n2c1nc1cc(OC)c(OC)cc1c2=O (centres undefined)	16%	6%	?	10%	?	1%
Cc1ccc(S(=O)(=O)N2C[C@H]3N(C(=O)OC(C)C)N(C(=O)OC(C)C)C[C@H](OC(=O)Nc4c(C)noc4C)[C@@]3(O)C2)cc1	0%	6%	?	-20%	?	5%
CCC(C)NC(=O)c1ccc(CSCc2ccccc2Cl)o1 (centres undefined)	-1%	-3%	?	3%	?	-7%
CCC(C)(C)NC(=O)C(c1ccccc1)N(Cc1cccs1)C(=O)Cn1nnc2ccccc21 (centres undefined)	4%	1%	18µM*	-11%	?	1%
C[n+]1ccc(/C=C/c2ccc(Br)cc2)cc1	-10%	3%	2%	2%	-12%	-3%
CCc1nn(CC(=O)NCc2ccc(OC)c(OC)c2)c(=O)c2cc3sc(C)cc3n12	-17%	/	?	-21%	-2%	/
CCc1ccc(OCCCn2c(CCNC(=O)C3CCCCC3)nc3ccccc32)cc1	4%	/	?	-6%	-21%	/
